Bioassay records: PubChem BioAssay, Broad Institute
Hits are enriched below; roughly 2.1% of the tested compounds scored in any of these assays.
Ecoli rRNA inh = reduced GFP signal of wild-type E. coli, primary screen, bacterial rRNA inhibitor project, GFP/RFP fluorescence, OD600, single point; E. coli WT GFP vs humanized-ribosome RFP mutants, 24 h; hits give low values; DMSO median 0, no signal -100; GFP signal change (wild-type ribosome), % (no concentration beside the values); hit rate 1.6% among 350,000;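 active = significant combined selectivity score with lowered wild-type GFP, culture density cut under 30%, mutant RFP and density less affected; inactive = any of these conditions unmet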
ARNT-TACC3 inh = disruptors of ARNT/TACC3 protein interaction, primary screen, biochemical, AlphaScreen, single concentration; AlphaScreen His-ARNT PAS-B/GST-TACC3 binding, luminescence; TACC3 fragment carries E629A point mutation; inhibition, % at 9.99 µM; hit rate 0.66% among 390,000; AID 623870, 2012;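 active = mean inhibition of replicates at least 50% and at least half of replicates each reaching 50%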
CFTR F508del cor = F508del CFTR correction, initial screen, CFBE line, single point. CFBE cells, YFP halide quenching; stimulated with forskolin plus potentiator P3; % fluorescence drop versus neutral controls. activity (quench increase), % at 7.58 µM. hit rate 0.36% among 350,000. AID 720511, 2013;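 active = mean added fluorescence quench of at least 8% versus neutral control, with both replicates also reaching 8%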;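 note: cells transiently co-express mutant CFTR-F508del with the halide-sensitive YFP; corrector assay measuring rescue of mutant channel to the surface after 24 h compound exposure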
PvdQ inh = P. aeruginosa PvdQ acylase inhibitors, primary screen, biochemical, fluorescence, plate reader and imaging, single point | hit rate 0.063% among 340,000 | inhibition, % at 10 µM | AID 488965, 2010 | PvdQ acylase [Pseudomonas aeruginosa LESB58] | purified PvdQ acylase; in the data active = inhibition above about 30%, passing the limit was not always enough
ERAP1 HTS inh = human ERAP1 aminopeptidase inhibitors, primary screen, biochemical, single point, plate reader | hit rate 0.15% among 340,000 | inhibition, % at 10.7 µM | recombinant ERAP1, Leu-AMC fluorescence, 60 min | Endoplasmic reticulum aminopeptidase 1 (Homo sapiens), Q9NZ08 | AID 652197, 2013;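 active = mean replicate inhibition of at least 30%, or all replicates individually reaching that 30% level; inactive = mean below 30% and not every replicate reaching it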
A number is an active result; - = inactive; . = no result given; + = active, no number.

SMILES | Ecoli rRNA inh | ARNT-TACC3 inh | CFTR F508del cor | PvdQ inh | ERAP1 HTS inh
COCC#Cc1ccc2c(c1)O[C@@H](CN(C)C(=O)C1CCOCC1)[C@@H](C)CN([C@@H](C)CO)S2(=O)=O | - | - | - | . | -
CCN(CC)c1ccc(NC(=O)Cn2cc3c(n2)CCC(C)C3)c(C)c1 (stereo not given) | - | 49 | - | - | -
O=c1cc(N2CCCCC2)c(-c2ccccc2)nn1Cc1ccccc1 | - | - | - | - | -
c1ccc(-c2nc3c4ccccc4ccn3c2CN2CCOCC2)cc1 | -29 | - | - | - | .
CCOC(=O)C1CCCN(Cc2nc(N)nc(Nc3ccccc3)n2)C1 (stereo not given) | . | 48 | . | - | .
CCOC(=O)[C@]12Cc3c(cc(OC)c(OC)c3OC)[C@H]1N(CCC(=O)OC)C(=O)c1cc(OC)ccc12 | -24.2 | . | - | . | -
CCCCN1C(=O)C(O)(CC(=O)c2c(C)n[nH]c2C)c2cc(Br)ccc21 (stereo not given) | -21 | - | . | - | -
O=C(N/N=C/c1ccccc1O)c1cccc2ccccc12 | -35.5 | - | - | - | -
COc1ccc(CNc2ncc(-c3ccccc3)n2C)cc1 | - | - | - | - | -
COc1ccc(C(=O)Nc2ccc3oc(Cc4ccc(Cl)cc4)nc3c2)cc1OC | -14.5 | - | - | - | -
COc1ccc(-c2nc3c(C(=O)NCCN(C)C)cccc3c3ccccc23)cc1 | - | - | 11.2 | - | -
O=C(N/N=C/c1cc(Br)ccc1O)c1ccncc1 | - | 61.3 | - | - | -
O=C(CSc1ccc(-c2cccnc2)nn1)N1CCCc2ccccc21 | -23.2 | . | - | . | -
O=C(COC(=O)c1ccc(Br)cc1)NCc1ccccc1 | . | - | . | - | .
COc1ccc2c3c(n(C)c2c1)[C@H](CO)N(C(=O)NC(C)C)CC31CCN(C(C)=O)CC1 | - | . | - | . | .
O=C(O)C1=C[C@@H](C2CCCC2)C[C@@H](OCCCCO)O1 | . | 61.1 | - | . | -
CC(=O)Nc1cccc(-c2ccnc3c2CC(C)(C(=O)Nc2ccc4c(c2)OCO4)O3)c1 (stereo not given) | - | . | 10.1 | . | -
CCCC(NC(=O)CCc1c(C)c2cc3c(-c4ccccc4)coc3cc2oc1=O)C(=O)O (stereo not given) | -33.6 | - | - | - | -
CCCCNS(=O)(=O)c1ccc2nc(SCC(=O)c3ccccc3OC)[nH]c2c1 | -45 | - | - | - | -
CN(C)CCCN(C(=O)c1ccc(S(=O)(=O)N2CCc3ccccc32)cc1)c1nc2c(Cl)cccc2s1 | -40 | . | - | - | -
COc1cccc(-c2ccc3ncnc(NCc4cccc(C)c4)c3c2)c1 | - | - | - | - | -
CC(=O)Nc1ccc2c(O)cc(S(=O)(=O)O)cc2c1 | - | - | - | - | -
O=C(N[C@H]1CC[C@H](CCNS(=O)(=O)c2cccc(Cl)c2)O[C@H]1CO)c1ccncc1 | - | - | - | . | -
O=C(Cc1ccccc1)N1CC(=O)N2[C@H](CO)[C@@H](c3ccc(Br)cc3)[C@@H]2C1 | - | . | - | . | -
Cc1noc(C)c1C(c1ccccc1)S(=O)(=O)c1ccccc1 (stereo not given) | . | - | . | - | .
SMILES | Ecoli rRNA inh | ARNT-TACC3 inh | CFTR F508del cor | PvdQ inh | ERAP1 HTS inh
COC(=O)COc1ccc(S(=O)(=O)NCCC2=CCCCC2)cc1C | -21 | - | - | - | -
CCOC(=O)NNC(=O)CCn1c2c(c3ccccc31)CCCC2 | -17 | - | - | - | -
Cc1ccc(S(=O)(=O)NCC(=O)N/N=C/c2ccc(Cl)cc2Cl)cc1 | - | - | - | - | -
O=C(N/N=C\c1ccc([N+](=O)[O-])o1)c1cncc(Br)c1 | - | - | - | - | .
CCOC(=O)C1=C(C)N(CC(C)C)C(=O)C1 | - | - | - | - | -
C[C@@H]1CN([C@H](C)CO)C(=O)Cc2cc(NC(=O)Cc3ccccc3)ccc2O[C@@H]1CN(C)C(=O)Nc1ccc(F)cc1 | - | - | - | . | -
COc1ccccc1-c1cnc2c(c1)C(=O)N([C@H](C)CO)C[C@H](C)[C@@H](CN(C)CC1CCCC1)O2 | - | - | - | . | -
Cn1c(C(=O)O)c(CC(=O)N2CCC(Cc3ccccc3)CC2)c2ccccc21 | -26.1 | - | - | - | -
Nc1nc(-c2ccccc2)[nH]c(=O)c1N=O | - | - | - | - | -
O=C(CCl)Nc1cccc(Oc2ccccc2)c1 | -25.6 | - | - | - | -
Cc1ccc2[nH]c(C(=O)N/N=C/c3ccccc3O)c(C)c2c1 | - | - | 8.4 | - | -
CN1C(=O)c2cc(NC(=O)C3CCCC3)ccc2OC[C@@H]2O[C@@H](CC(=O)O)CC[C@@H]21 | - | - | - | . | -
COc1cc(CNc2ccc(N3CCN(C(C)=O)CC3)cc2)ccc1OCc1ccc(F)cc1 | -27.4 | - | - | - | -
Cc1ccccc1CN1C(=O)C(C)S/C1=N/N=C/c1ccco1 (stereo not given) | -23 | - | - | - | -
C[C@H]1CN([C@@H](C)CO)C(=O)c2cccc(NC(=O)C3CCCCC3)c2O[C@@H]1CN(C)C(=O)Nc1ccc(F)cc1 | - | - | - | . | -
C[C@@H]1CCCCO[C@H](CN(C)Cc2ccc(Cl)c(Cl)c2)[C@@H](C)CN([C@@H](C)CO)C(=O)c2cc(NS(=O)(=O)c3ccc(Cl)cc3)ccc2O1 | - | . | 12 | . | -
O=C(C[C@H]1CC[C@@H]2[C@H](COC[C@@H](O)CN2C(=O)c2ccccc2F)O1)NCc1ccc(F)cc1 | - | - | - | . | -
CCC(=O)N1CC2(CCN(Cc3ccc(Cl)cc3)CC2)c2c(n(C)c3cc(OC)ccc23)[C@H]1CO | - | . | 14 | . | -
O=C(O)CNC(=S)N(Cc1ccccc1)Cc1cccs1 | - | - | - | - | -
Nc1nc(CN2CCCCCC2)nc(Nc2ccccc2)n1 | . | 52 | . | - | .
Cc1ccc(S(=O)(=O)N(C)C[C@H]2Oc3c(NC(=O)NC(C)C)cccc3C(=O)N([C@@H](C)CO)C[C@@H]2C)cc1 | - | - | - | . | -
CCOc1cc(/C=C(\C#N)C(=O)Nc2cccc(C(=O)O)c2)cc(Br)c1OC(=O)c1ccc(OC)cc1 | -33.3 | - | - | - | -
Cc1ccc(CSc2ncnc3ccccc23)cc1 | -33.5 | - | - | - | -
O=C(O)c1cc([N+](=O)[O-])ccc1Nc1ccccc1 | -34.1 | - | - | - | -
Cc1ccc(-c2noc(-c3ccccc3C(=O)NCc3ccco3)n2)cc1 | - | - | - | - | -
COc1ccccc1Nc1ccc2c(O)cc(S(=O)(=O)O)cc2c1 | - | + | - | - | 38
CC(CCC(=O)O)C1CCC2C3CCC4C[C@H](O)CCC4(C)C3CC(=O)C12C (stereo not given in full) | - | - | - | - | -
Cc1ccc(S(=O)(=O)N2C[C@@H](O)COC[C@H]3O[C@@H](CC(=O)N[C@@H]4CCN(Cc5ccccc5)C4)CC[C@@H]32)cc1 | - | - | - | . | -
